The source of these data is PubChem BioAssay AID1304 (The Scripps Research Institute Molecular Screening Center, 2008).

Each structure is given as a SMILES string. Several values for one entry are separate records, joined by “and”; a condition that tells them apart may be missing. Equal values may be shown once. The whole screen tested about 220,000 compounds, of which about 800 (0.36%) were called active. The entries come from a sample that favours actives as a whole. Values without a mark were called inactive. No stated cut-off is given here; in the data, active means activation above about 33% (passing the limit was not always enough); inactive means the rest.

Sequence of Neuropeptide Y receptor type 1 (Homo sapiens) (P25929 whole entry, looked up): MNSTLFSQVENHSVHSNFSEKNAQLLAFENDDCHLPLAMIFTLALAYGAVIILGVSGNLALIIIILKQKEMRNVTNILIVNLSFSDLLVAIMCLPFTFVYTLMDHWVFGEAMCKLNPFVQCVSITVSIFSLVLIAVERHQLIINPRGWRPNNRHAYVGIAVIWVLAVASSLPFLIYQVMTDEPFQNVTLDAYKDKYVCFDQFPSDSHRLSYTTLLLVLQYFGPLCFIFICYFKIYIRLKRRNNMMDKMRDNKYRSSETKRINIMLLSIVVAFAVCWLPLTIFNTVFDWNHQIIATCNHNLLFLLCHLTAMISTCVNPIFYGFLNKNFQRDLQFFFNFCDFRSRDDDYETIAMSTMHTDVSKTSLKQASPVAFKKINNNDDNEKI

This assay has as its target Neuropeptide Y receptor type 1 (Homo sapiens) (UniProt P25929). Briefly: NPY-Y1 receptor potentiators or agonists, primary screen, cell-based (AID 1304).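 Further: cells stimulated with NPY at EC10 then isoproterenol at EC100; 0% = low agonist plus stimulus and 100% = saturating agonist plus stimulus.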 Conditions: NPY-Y1 expressing cells, potentiator/agonist activation; at 3.6 µM; stronger effect = higher value.
`O=S(=O)(c1ccc(F)cc1)N1CC=C(c2ccccc2)CC1`: the activation is -6.53%.

On to `CCc1nnc(NC(=O)CCN(c2ccc(C)cc2)S(=O)(=O)c2ccccc2)s1`, for which the activation is 1.52%.

Regarding `O=c1[nH]oc(O)c1-c1ncc(C(F)(F)F)cc1Cl`, the activation was 7.56%.

For the molecule `CC(=O)N(CCCN(C)C)c1nc2ccc(C)cc2s1`, the activation was -7.71%.

In the case of `OC(COCc1ccco1)CN1CCN(c2ccccc2)CC1` (stereo unspecified), the activation was 9.46%.

Take `CCCCNC(=O)C1CCC(CNS(=O)(=O)c2ccc(NC(C)=O)cc2)CC1` (stereo unspecified): the activation is -15.8%.

For `S=c1[nH]nc(-c2cc(-c3ccsc3)n[nH]2)n1-c1ccccc1`, the activation was -8.71%.

Regarding `Cc1ccc(NC(=S)N2CCCC(c3ccccc3)=N2)cc1`, the activation is -12%.

For `COc1ccc(C(=O)C2CCCN(Cc3cccn3-c3ccccn3)C2)c(C)c1` (stereo unspecified), the activation was 79.6% (active).

As for `COc1ccccc1OCCNCC(O)COc1cccc2[nH]c3ccccc3c12` (stereo unspecified), the activation was 107% (active) and 106% (active).

As to `O=C(NC(=S)N1CCc2ccccc21)c1ccco1`, the activation is 5.18%.

For the molecule `CCSc1sc(CC)cc1C=O`, the activation is -2.95%.

Turning to `Cc1ccc(NC(=O)CC(=O)Nc2ccc(C)cc2)cc1`, the activation was -0.47%.

With `Cc1cc(C)cc(OCC(=O)NCc2cc(C)nc3ccccc23)c1`, the activation is 0.39%.

Turning to `CC(C)(C)C(=O)NNC(=O)c1ccc(Oc2cc(Cl)cc(Cl)c2)o1`, the activation was -7.64%.

Take `CC(=O)Nc1ccc(OC(=O)COc2ccc(Br)cc2)cc1`: the activation was -18.4%.

Regarding `CCNS(=O)(=O)c1ccc(NC(=O)Nc2cccc(OC)c2)cc1`, the activation is 13.3%.

Turning to `Cc1ccccc1NCC(=O)N/N=C\c1ccc([N+](=O)[O-])s1`, the activation is 39.4% (active).

For the molecule `COc1ccc2[nH]c(=S)cc(C)c2c1`, the activation is -18.7%.

On to `CC(=O)c1ccc(NC(=O)Nc2ccc([N+](=O)[O-])cc2C)cc1`, for which the activation is -8.87%.

On to `Cn1cnnc1SCC(=O)NNC(=O)COc1ccc(Br)cc1`, for which the activation was -5.38%.

`CCOC(=O)C1(S(=O)(=O)c2ccccc2)CCN(Cc2ccccc2)CC1`: the activation was 3.32%.

For the molecule `O=C(c1cccc(S(=O)(=O)Nc2ccccc2Cl)c1)N1CCN(C(=O)c2ccco2)CC1`, the activation was 0.65%.

In the case of `C#CCOCCOCCOCCNc1nc(N2CCN(C(=O)[C@H](Cc3ccc(O)cc3)n3cc(C(N)CC(C)C)nn3)CC2)nc(N2CCN(C(=O)[C@H](CCC(=O)O)n3cc(C(N)[C@H](C)CC)nn3)CC2)n1` (stereo partly specified), the activation was -15%.

On to `O=C(O)C1C2C=CC(O2)C1C(=O)NCCc1cccc(Cl)c1` (stereo unspecified), for which the activation is 1.36%.

As for `CN(c1ccccc1)S(=O)(=O)c1ccc(Cl)c(C(=O)OCC(=O)NCc2ccco2)c1`, the activation was 16.8%.
